Experimental findings from ChEMBL document CHEMBL3433997, “St. Jude Leishmania screening dataset” (2016) are described below.

Structures are written as SMILES.

Holding throughout (assay type): functional
The target in assay [1] is Solute carrier family 2, facilitated glucose transporter member 1 (Homo sapiens) (UniProt P11166). Briefly: ST_JUDE_LEISH: Cytotoxicity at 2uM final concentration against transgenic Leishmania Mexicana promastigotes LmGLUT1 that are glucose transport deficient and complemented with the human glucose transporter GLUT1. Activity is measured by DNA content using SYBR green in vitro.
Sequence of Solute carrier family 2, facilitated glucose transporter member 1 (Homo sapiens) (P11166 whole entry): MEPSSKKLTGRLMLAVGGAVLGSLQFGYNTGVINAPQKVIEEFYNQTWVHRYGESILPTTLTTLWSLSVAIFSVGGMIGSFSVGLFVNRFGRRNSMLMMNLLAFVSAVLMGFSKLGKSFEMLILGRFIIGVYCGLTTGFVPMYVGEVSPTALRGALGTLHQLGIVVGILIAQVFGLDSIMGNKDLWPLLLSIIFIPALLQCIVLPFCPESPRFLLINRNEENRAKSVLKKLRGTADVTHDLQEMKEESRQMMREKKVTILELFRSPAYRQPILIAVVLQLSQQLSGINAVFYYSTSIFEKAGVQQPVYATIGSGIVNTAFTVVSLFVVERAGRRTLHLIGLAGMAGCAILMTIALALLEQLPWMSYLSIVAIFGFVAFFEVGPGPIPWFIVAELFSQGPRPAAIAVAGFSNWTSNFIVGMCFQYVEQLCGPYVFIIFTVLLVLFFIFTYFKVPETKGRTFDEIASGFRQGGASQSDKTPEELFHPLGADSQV

Assay [2] addresses Hexose transporter 1 (Plasmodium falciparum) (UniProt O97467). Briefly: ST_JUDE_LEISH: Cytotoxicity at 2uM final concentration against transgenic Leishmania Mexicana promastigotes LmPfHT that are glucose transport deficient and complemented with the Plasmodium falciparum hexose transporter. Activity is measured by DNA content using SYBR green in vitro.
Assay [3] addresses Glucose transporter (Leishmania mexicana) (UniProt O61059). In words: ST_JUDE_LEISH: Cytotoxicity at 2uM final concentration against transgenic Leishmania Mexicana promastigotes LmGT2 that are glucose transport deficient and complemented with the L. Mexicana glucose transporter 2. Activity is measured by DNA content using SYBR green in vitro.

Usually inhibition stands for the relative decrease from the control value, in per cent. For the compound `OC(c1ccccc1)C1CN(Cc2ccccc2)CCC1(O)c1ccccc1` (stereo not drawn), the figures for the inhibition in assay [1], in assay [2] and in assay [3] were 8.06%, 7.93% and 7%, respectively.

As for `O=c1ccc(CNc2nc(NCCc3ccccc3)nc3ccc(Cl)cc23)c[nH]1`, the figures for the inhibition in assay [1], in assay [2] and in assay [3] were 3.36%, 3.7% and 0.86%, respectively.

Take `Cc1cccc2nc(-c3ccc(-c4cccc(NC(=O)CN5CCN(C)CC5)c4)s3)[nH]c12`: the inhibition is -0.82% in assay [1], -1.13% in assay [2] and 2.66% in assay [3].

In the case of `CCc1c(CCNCCCCCCNCCc2ccccc2)ccc(OC)c1OC`, the inhibition was 4.61% in assay [1], 5.04% in assay [2] and 2.63% in assay [3].

As for `Cc1cc(C)c(C(=O)Nc2ccc3nc(C)cc(N)c3c2)c(C)c1`, the inhibition was -0.82% in assay [1], 1.52% in assay [2] and 2.61% in assay [3].

For the compound `CCN(CC)/C(=N/C(=N)NCc1ccc(Cl)cc1Cl)NCCCCCCN/C(=N\C(=N)NCc1ccc(Cl)cc1Cl)N(CC)CC`, the inhibition was found to be 1.61% in assay [1], 1.69% in assay [2] and 1.51% in assay [3].

Take `COc1ccc(N2CCN(CCCCNC(=O)c3ccc(NC(=O)c4cc(C(F)(F)F)cc(C(F)(F)F)c4)cc3)CC2)cc1OC`: the figures for the inhibition in assay [1], in assay [2] and in assay [3] were 1.59%, 2.48% and 2.71%, respectively.

In the case of `Cc1cc(NC(=O)c2coc3cc(F)c(N4CC(C)N(C)C(C)C4)cc23)cnc1-c1ccc(C#N)cc1` (stereo not drawn), the inhibition is 0.22% in assay [1], -1% in assay [2] and -1.53% in assay [3].

Consider `COc1ccc(NC(=O)Nc2ccc(-c3cccc(-c4nc5ccccc5[nH]4)c3)cc2)cc1`, for which the inhibition was determined as 3% in assay [1], 3.12% in assay [2] and 2.89% in assay [3].

Turning to `CCOc1cc(C(=O)NC2CC(C)(C)NC(C)(C)C2)ccc1-c1nc2cc(Cl)ccc2[nH]1`, the inhibition in assay [1] was found to be 1.25%; in assay [2] it was 1.71%; in assay [3] it was 1.1%.

Consider `O=C(O[C@H]1CN[C@H](C#Cc2cc3c(Nc4ccc(OCc5cccc(F)c5)c(Cl)c4)ncnc3s2)C1)N1CCCC1`, for which the inhibition in assay [1] came out at 3.78%; in assay [2], 6.01%; in assay [3] it was 4.65%.

For `Cc1csc(NC(=O)c2cn(-c3ccccc3)nc2-c2cccs2)n1`, the inhibition was determined as 6.04% in assay [1], 4.44% in assay [2] and 0.74% in assay [3].

For the compound `CC(C)C(=O)Nc1c(F)cc(F)cc1CCc1ccc(O)cc1`, the inhibition worked out at 7.29% in assay [1], 8.12% in assay [2] and 5.01% in assay [3].

As for `Cc1cccc2nc(-c3ccc(-c4ccc(NC(=O)Nc5ccsc5)cc4)s3)[nH]c12`, the inhibition in assay [1] came out at 5.12%; in assay [2], 5.23%; in assay [3], 4.39%.

As for `Cn1cnc2c(SCc3ccccc3OCc3ccccc3)ncnc21`, the values for the inhibition in assay [1], in assay [2] and in assay [3] were 6.91%, 5.44% and 4.68%, respectively.

Consider `C#CCN(Cc1cc2c(=O)[nH]c(N)nc2cc1C)c1ccc(C(=O)N[C@@H](CCC(=O)O)C(=O)O)cc1`, for which the inhibition in assay [1] turned out to be 6.81%; in assay [2], 0.4%; in assay [3], 8.07%.

For the compound `Cc1ccc(NC(=O)c2cnc(N3CCN(c4ccncc4)CC3)c(Cl)c2)cc1`, the inhibition came to 42.8% in assay [1], 16.1% in assay [2] and 17.1% in assay [3].

For `CCc1c(CCNCCCCCCNCCc2ccc(Br)cc2)ccc(OC)c1OC`, the inhibition in assay [1] is 36.3%; in assay [2], 10.9%; in assay [3], 103%.

Turning to `CO/C(=C\C=C\c1cc2cc(Cl)c(Cl)cc2[nH]1)C(=O)Nc1ccc(NCCN(C)C)nc1`, the inhibition in assay [1] worked out at 6.97%; in assay [2], 6.98%; in assay [3] it was 2.42%.

`O=C(Nc1ccccc1)N(Cc1cccc(-c2cccc(CNCCc3ccccc3)c2)c1)C1CCN(Cc2ccccc2)CC1`: the inhibition was found to be 7.12% in assay [1], 2.49% in assay [2] and 4.94% in assay [3].

For `Cc1ccc2[nH]c(-c3ccccc3Nc3ccnc4cc(-c5nccs5)ccc34)nc2c1`, the results for the inhibition in assay [1], in assay [2] and in assay [3] were 1.04%, 4.44% and 1.35%, respectively.

`Cc1cc(=NN=Cc2ccc(Cl)cc2)c2cccc(C)c2[nH]1`: the results for the inhibition in assay [1], in assay [2] and in assay [3] were 10.4%, 9.15% and 6.63%, respectively.

In the case of `COc1ccc(-c2ccc(NC(=O)c3cccc(Cl)c3)cc2)cc1CN(C)CCO`, the values for the inhibition in assay [1], in assay [2] and in assay [3] were 1.99%, 0.94% and -1.71%, respectively.

On to `CC(C)NCc1cccc(-c2ccc(-c3nc4ccccc4[nH]3)cc2)c1`, for which the results for the inhibition in assay [1], in assay [2] and in assay [3] were 3.1%, 2.97% and 0.41%, respectively.

Consider `COc1ccc(OC)c(Cc2c(C)nc3nc(N)nc(N)c3c2C)c1`, for which the inhibition in assay [1] is -0.27%; in assay [2], 0.88%; in assay [3], -3.07%.

On to `Cc1cc(-c2ccc(NC(=O)N3CCc4cc(Cl)c(N5CCN(C)CC5)cc43)cc2)ccc1C#N`, for which the inhibition in assay [1] was 78.1%; in assay [2] it was 77.2%; in assay [3], 81.7%.

Turning to `Cc1ccc(NC(=O)NC2CCN(CCCCCNC(=O)C3CC3c3ccc(Cl)c(Cl)c3)CC2)cc1` (stereo not drawn), the inhibition was -4.5% in assay [1], -2.29% in assay [2] and -3.29% in assay [3].

In the case of `CCOC(=O)c1ccc(N2CCN(c3cc(Cl)ccc3C)CC2)c(NC(=O)Nc2ccc(Cl)c(Cl)c2)c1`, the inhibition in assay [1] was -3.21%; in assay [2], -3.18%; in assay [3] it was -0.61%.

For the compound `Cc1ccccc1N1CCN(c2ccc(C(=O)Nc3ccccc3)cn2)CC1`, the inhibition in assay [1] came to 9.19%; in assay [2], 7.8%; in assay [3], 3.84%.

Turning to `COc1ccc(Nc2ncc(C#N)c(Nc3ccccc3C(N)=O)n2)cc1N1CCN(C)CC1`, the results for the inhibition in assay [1], in assay [2] and in assay [3] were 15.8%, 18.1% and 9.63%, respectively.

Consider `Cc1cccc2nc(-c3ccc(-c4cccc(CNCCN5CCNCC5)c4)cc3)[nH]c12`, for which the inhibition amounted to 9.94% in assay [1], 8.32% in assay [2] and 9.01% in assay [3].

As to `Cc1cccc2nc(-c3cccc(-c4cccc(C(=O)NCCc5cn(C)cn5)c4)c3)[nH]c12`, the values for the inhibition in assay [1], in assay [2] and in assay [3] were -0.8%, -0.53% and 0.89%, respectively.

For `Cc1cccc2nc(-c3cccc(-c4cccc(CNCCc5ccncc5)c4)c3)[nH]c12`, the inhibition is -1.47% in assay [1], 1.2% in assay [2] and -1.48% in assay [3].

On to `Brc1cc(Br)c2c(c1)C(NCCCNc1nc3ncccc3[nH]1)CCN2` (stereo not drawn), for which the inhibition in assay [1] came out at 68%; in assay [2], 78.5%; in assay [3], 73.5%.

On to `Cc1cccc2nc(-c3ccc(-c4cccc(NC(=O)NCc5ccc(F)cc5)c4)cc3)[nH]c12`, for which the figures for the inhibition in assay [1], in assay [2] and in assay [3] were 3.38%, 4.77% and 3.65%, respectively.

For the compound `CC(CN(C)C)C(=O)Nc1ccc(-c2cccc(-c3nc4ccccc4[nH]3)c2)cc1` (stereo not drawn), the values for the inhibition in assay [1], in assay [2] and in assay [3] were 5.14%, 4.81% and 8.05%, respectively.
